PGK inhibitor: inhibitors of T. brucei phosphoglycerate kinase. PGK/GAPDH coupled, Kinase-Glo luminescence, 60 min. Potency, µM (titrated, usually from 57.5 µM), most hits filed as inhibitors. 380,000 tested, 0.043% active. AID 602233; note: nearly all actives have a fitted effect of over 60% in size
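Recombinant glycosomal PGK reaction used 1,3-bisphosphoglycerate generated in-well by GAPDH (100nM final) in 100mM TEA pH 7.6, 5mM MgCl2, 0.01% Tween-20. After 60 minutes at room temperature, ATP was read by Kinase-Glo Plus luminescence end-point.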
Chronic BCR inh: inhibitors of chronic active B-cell receptor signaling. 340,000 tested, 0.05% active. Potency, µM (doses to about 46.1 µM), usual class: inhibitors. AID 493014. ABC-DLBCL IkBa-CBG/CBR reporter, luminescence ratio, 4 h; active = well fitted inhibition curve with a large enough effect in the signal ratio, with a control signal flat, not every such curve was filed as active; inconclusive = small, poorly fitted or top-dose-only effect, or effect the other way, or a change in a side signal; the % refers to the signal ratio
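Compounds up to 46 uM were incubated four hours with TMD8 cells whose green CBG68 luciferase is fused to IkappaBalpha; red CBR luminescence normalised the signal, and concentration-effect curves were fitted to fusion, red and ratio data.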
PI4K2A inh: PI4K2A (human) kinase inhibition; 420,000 tested, 0.13% active; purified PI4K2A, ADP-Glo luminescence, 1 h; hits give low values; Q9BTU6; activity change, negative = inhibition, % at 76.9 µM; in the data active = activity change below about -50%; inconclusive = mostly about -30% to -49%
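In this quantitative HTS, ADP production by PI4K2A was quantified luminescently after 1 h at ambient temperature; 100 microM adenosine served as plate-quality control.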
Pin1 inhibitor: human Pin1 inhibition; 390,000 tested, 0.009% active; Pin1 FP peptide displacement, HiFluor488, 10 min; Potency, µM (highest dose often 115 µM), usual class: inhibitors; Q13526; active = well fitted inhibition curve with a large enough effect in the polarisation, with a control signal flat, not every such curve was filed as active; inconclusive = small, poorly fitted or top-dose-only effect, or effect the other way, or a change in a side signal; inactive = no such curve, though single readings can be large or run the other way; the % refers to the polarisation
Target sequence (Q13526 whole entry, looked up): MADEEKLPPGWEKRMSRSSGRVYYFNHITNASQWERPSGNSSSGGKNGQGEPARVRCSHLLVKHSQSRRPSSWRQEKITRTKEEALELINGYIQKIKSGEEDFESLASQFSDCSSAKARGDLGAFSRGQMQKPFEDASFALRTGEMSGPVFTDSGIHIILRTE
Tb PFK block: T. brucei PFK enzyme inhibition. O15648. T. brucei PFK, ADP-Glo luminescence. Potency, µM (highest dose often 57.5 µM), hits mostly inhibitors. 330,000 tested, 0.17% active; note: nearly all actives have a fitted effect of over 60% in size
Target sequence (O15648 whole entry, looked up): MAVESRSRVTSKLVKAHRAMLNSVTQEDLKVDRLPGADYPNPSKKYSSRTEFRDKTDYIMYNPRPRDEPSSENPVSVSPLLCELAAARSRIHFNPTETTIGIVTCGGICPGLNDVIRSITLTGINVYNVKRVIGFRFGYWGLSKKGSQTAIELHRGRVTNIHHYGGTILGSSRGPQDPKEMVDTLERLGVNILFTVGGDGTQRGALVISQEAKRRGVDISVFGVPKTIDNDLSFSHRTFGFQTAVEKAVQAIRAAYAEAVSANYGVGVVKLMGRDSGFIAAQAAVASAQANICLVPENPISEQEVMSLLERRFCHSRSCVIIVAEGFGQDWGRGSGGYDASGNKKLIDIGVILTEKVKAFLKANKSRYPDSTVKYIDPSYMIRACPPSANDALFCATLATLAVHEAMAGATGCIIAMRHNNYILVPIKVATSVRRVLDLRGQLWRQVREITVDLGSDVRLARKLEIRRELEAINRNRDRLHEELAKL
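PFK 1.25 nM, F6P 0.5 mM, ATP 0.1 mM, 0.1 M TEA pH 8.0, 5 mM MgCl2, 0.01% Tween20, 0.1% BSA; 45 min RT. ADP-Glo readout. qHTS titration up to 57 uM; curves fitted, compounds curve-classed.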
Numbers stand for hits; ! = not active in a repeat; [ ] = dose if it differs, or a comment. Compounds with a hit are over-represented: about 0.34% of the library has one in this group of screens. Unless noted, calls come from the whole dose curve; as a rule, active = well fitted curve in the direction sought with a large enough effect; inconclusive = small, poorly fitted or top-dose-only effect, or another doubt; inactive = no such curve, though single readings can be large; an effect the other way counts as inactive or inconclusive.

Results for Oc1ccc(CNCc2ccccc2F)c2cccnc12 ?
Pin1 inhibitor: inactive

Results for COc1ccc(C2Nc3ccccc3C(=O)N2Cc2ccccc2)cc1COc1ccc(NC(=O)c2ccccc2)cc1 (centres undefined) ?
Pin1 inhibitor: inactive

Results for COc1ccc(C2=CC3=C(Br)C(=O)C(C)(OC(=O)c4ccc(Cl)nc4)C(=O)C3=CO2)cc1 (centres undefined) ?
PGK inhibitor: inconclusive; Chronic BCR inh: inconclusive; PI4K2A inh: inactive; Pin1 inhibitor: inconclusive; Tb PFK block: inactive

Results for CN(C)c1ccc(NC2=C([N+](=O)[O-])CS(=O)(=O)C2)cc1 ?
Chronic BCR inh: inactive; PI4K2A inh: -63; Tb PFK block: inactive

Results for Cc1cnn(CCC(=O)NNC(=S)NCC(C)C)c1 ?
PGK inhibitor: inactive; Chronic BCR inh: 18µM; PI4K2A inh: inactive; Pin1 inhibitor: inactive; Tb PFK block: inactive

Results for Cc1cccc(-c2nnc(SCCC(=O)O)o2)c1 ?
PGK inhibitor: inactive; PI4K2A inh: -60; Pin1 inhibitor: inactive

How did Cc1ccc2nsnc2c1NS(=O)(=O)c1c(C)ccc2nsnc12 do in these assays?
PGK inhibitor: inactive; Chronic BCR inh: inactive; PI4K2A inh: inactive; Pin1 inhibitor: inactive; Tb PFK block: inactive

What do the screens show for `Cc1ccc(/C=C/c2nc3ccccc3n2S(=O)(=O)c2cccc(Cl)c2)cc1`?
PGK inhibitor: inactive; Chronic BCR inh: inconclusive; PI4K2A inh: -63; Pin1 inhibitor: inactive

What do the screens show for `Cc1cc(NC(=O)CSc2nc3cc(Cl)ccc3o2)no1`?
PGK inhibitor: inactive; Chronic BCR inh: inactive; PI4K2A inh: inactive; Pin1 inhibitor: inactive; Tb PFK block: inactive

How did Cc1cc(C)c(S(=O)(=O)/N=C2/C=C(SCC(=O)O)C(=O)c3ccccc32)cc1C do in these assays?
PGK inhibitor: inactive; Chronic BCR inh: inconclusive; PI4K2A inh: -53; Pin1 inhibitor: inconclusive; Tb PFK block: inactive

What do the screens show for `COc1ccccc1NC(=S)N1CCC(c2nc3cc(C)c(C)cc3[nH]2)CC1`?
PGK inhibitor: inactive[11.5 µM]; Chronic BCR inh: inactive; PI4K2A inh: inactive; Pin1 inhibitor: inactive; Tb PFK block: inactive

What do the screens show for `CCC(C)C(N)C1=NC(C(=O)N[C@@H](CC(C)C)C(=O)N[C@H](CCC(=O)[O-])C(=O)N[C@H](C(=O)N[C@H]2CCCCNC(=O)[C@H](CC(N)=O)NC(=O)[C@@H](CC(=O)[O-])NC(=O)[C@H](Cc3cnc[nH]3)NC(=O)[C@@H](Cc3ccccc3)NC(=O)[C@H]([C@@H](C)CC)NC(=O)[C@@H](CCCN)NC2=O)[C@@H](C)CC)CS1.[Zn+2]` (some centres undefined)?
PGK inhibitor: 28µM; PI4K2A inh: inactive; Pin1 inhibitor: 20µM

Results for Cc1cc2nc(-c3ccc[nH]c3=O)n(Cc3ccc(F)cc3)c2cc1C ?
PGK inhibitor: inactive; Chronic BCR inh: inconclusive; PI4K2A inh: inactive; Pin1 inhibitor: inactive; Tb PFK block: inactive

What do the screens show for `O=c1c2ccccc2nc2sc(Nc3cccc(Br)c3)nn12`?
Pin1 inhibitor: inactive

How did O=c1c2ccccc2nc(-c2ccccc2O)n1Cc1ccccc1 do in these assays?
Pin1 inhibitor: inactive

How did CC(C)(C)OC(=O)Cc1nnc(-c2cc3ccccc3[nH]2)s1 do in these assays?
Pin1 inhibitor: inactive

How did O=C1CCc2cc(S(=O)(=O)Nc3cccc(B(O)O)c3)ccc2N1 do in these assays?
Pin1 inhibitor: inactive

What do the screens show for `Cc1cc2nc(-c3ccc[nH]c3=O)[nH]c2cc1C`?
PGK inhibitor: inactive; Chronic BCR inh: inconclusive; PI4K2A inh: -66; Pin1 inhibitor: inactive; Tb PFK block: inactive

What do the screens show for `S=C(NCCCc1cnc[nH]1)NCCN(Cc1ccc(Cl)c(Cl)c1)c1ccc(Br)cn1`?
Pin1 inhibitor: inactive

How did COC(=O)c1ccccc1NS(=O)(=O)c1ccc(F)cc1 do in these assays?
PGK inhibitor: inactive; Chronic BCR inh: inactive; PI4K2A inh: inactive; Pin1 inhibitor: inactive; Tb PFK block: inactive

What do the screens show for `CCSc1nnc2ccc(-c3ccc(OC)c(OC)c3)nn12`?
PGK inhibitor: inactive; Chronic BCR inh: 7.9µM; PI4K2A inh: inactive; Pin1 inhibitor: inactive; Tb PFK block: inactive

Results for O=S1(=O)C=C(Sc2nc3cc(Cl)ccc3o2)c2ccccc21 ?
PGK inhibitor: inactive; Chronic BCR inh: 6.3µM; PI4K2A inh: inactive; Pin1 inhibitor: inactive; Tb PFK block: inactive

What do the screens show for `Cc1ccc(/C=[N+](\[O-])c2ccc(N(C)C)cc2)c2nsnc12`?
PGK inhibitor: inactive; Chronic BCR inh: 10µM; PI4K2A inh: inactive; Pin1 inhibitor: inactive; Tb PFK block: inactive

How did Cc1cc(C)c(S(=O)(=O)Nc2cc(SCC(=O)O)c(O)c3ccccc23)cc1C do in these assays?
PGK inhibitor: inactive; Chronic BCR inh: inactive; PI4K2A inh: inconclusive; Pin1 inhibitor: inconclusive; Tb PFK block: inactive

Results for O=C(Nc1cccc(O)c1)C(=O)Nc1ccccn1 ?
PGK inhibitor: inconclusive; Chronic BCR inh: inconclusive; PI4K2A inh: -64; Pin1 inhibitor: inactive; Tb PFK block: inconclusive

Results for COc1ccc2c(c1)CC/C(=C/c1ccco1)C2=O ?
PGK inhibitor: inactive; Chronic BCR inh: inactive; PI4K2A inh: inactive; Pin1 inhibitor: inactive; Tb PFK block: inactive

Results for CN(C)CCNc1ccc2nnn3c4ccc(O)cc4c(=O)c1c23 ?
PGK inhibitor: inactive; PI4K2A inh: inactive; Pin1 inhibitor: inactive

What do the screens show for `COc1ccc(-c2ccc3nnc(SCC(N)=O)n3n2)cc1`?
PGK inhibitor: inactive; Chronic BCR inh: inactive; PI4K2A inh: inactive; Pin1 inhibitor: inactive; Tb PFK block: inactive

How did O=C1C(=Cc2cccc(Cl)c2)CCc2ccccc21 do in these assays?
PI4K2A inh: inactive

Results for COc1ccc(C2=CC3=C(Br)C(=O)C(C)(OC(=O)C4CCCC4)C(=O)C3=CO2)cc1 (centres undefined) ?
PGK inhibitor: 18µM; Chronic BCR inh: inactive; PI4K2A inh: inconclusive; Pin1 inhibitor: inconclusive; Tb PFK block: inactive

How did COc1ccc(C2Nc3ccccc3C(=O)N2Cc2cccc(-c3ccccc3)c2)cc1COc1ccc(NC(C)=O)cc1 (centres undefined) do in these assays?
Pin1 inhibitor: inactive

How did Fc1ccccc1-c1ccc(/C=N/Nc2nc3ccccc3[nH]2)o1 do in these assays?
PGK inhibitor: inactive; Chronic BCR inh: 23µM; PI4K2A inh: inactive; Pin1 inhibitor: inactive; Tb PFK block: inactive

Results for COC(=O)CCC(=O)OC1(C)C(=O)C2=COC(c3ccc(OC)cc3)=CC2=C(Br)C1=O (centres undefined) ?
PGK inhibitor: 16µM; Chronic BCR inh: inconclusive; PI4K2A inh: inconclusive; Pin1 inhibitor: inconclusive; Tb PFK block: inactive

What do the screens show for `Cn1cccc1/C=C1\CCc2ccccc2C1=O`?
PGK inhibitor: inconclusive; Chronic BCR inh: inconclusive; PI4K2A inh: -56; Pin1 inhibitor: inactive; Tb PFK block: inactive

What do the screens show for `COc1ccccc1C=C1CCc2ccccc2C1=O`?
PI4K2A inh: -63

How did Cc1ccc(C)c(OCCCC(C)(C)C(=O)O)c1 do in these assays?
PGK inhibitor: inactive; Chronic BCR inh: inconclusive; PI4K2A inh: -62!; Pin1 inhibitor: inactive; Tb PFK block: inconclusive

Results for Oc1ccc(CNCc2ccc3c(c2)OCO3)c2cccnc12 ?
Chronic BCR inh: 15µM; Tb PFK block: inactive

How did COc1cc(C=C2CCC/C(=C\c3ccc(O)c(OC)c3)C2=O)ccc1O do in these assays?
PI4K2A inh: inactive
